An excerpt weighted towards active compounds, which were near 6.9% of everything screened.
SW480 rereplic: A quantitative high throughput screen for small molecules that induce DNA re-replication in SW480 colon adenocarcinoma cells; Potency, µM (titrated, usually from 46.1 µM), for the others: at the top dose re-replication activation, hits mostly activators; AID 624297, 2012; 340,000 compounds, 1.8% hits; SW480 DNA re-replication, Hoechst DNA content imaging, 48 h; note: potency is the fitted concentration of half-maximal effect; % of control where 0% means no effect; nearly all actives have a fitted effect of over 55% in size
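Image-based DNA-content assay: after two days of treatment, nuclei were labelled with the DNA dye Hoechst and imaged, and hits were compounds raising the count of nuclei showing high fluorescence intensity.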
Vif-A3G inh: qHTS for Inhibitors of Vif-A3G Interactions: qHTS. HeLa A3G-eYFP + Vif (tagged APOBEC3G with the HIV-1 protein that degrades it), YFP fluorescence, overnight. Potency, µM (highest dose often 46.1 µM), without a hit: top-dose activity, negative = active, usual class: inhibitors. 410,000 compounds, 0.076% hits. AID 602310, 2012; note: potency is the fitted concentration of half-maximal effect; % is set by controls: 0 for no effect and ±100 for the full control effect; nearly all actives have a fitted effect of over 60% in size
Target sequence (Q9HC16 whole entry, looked up): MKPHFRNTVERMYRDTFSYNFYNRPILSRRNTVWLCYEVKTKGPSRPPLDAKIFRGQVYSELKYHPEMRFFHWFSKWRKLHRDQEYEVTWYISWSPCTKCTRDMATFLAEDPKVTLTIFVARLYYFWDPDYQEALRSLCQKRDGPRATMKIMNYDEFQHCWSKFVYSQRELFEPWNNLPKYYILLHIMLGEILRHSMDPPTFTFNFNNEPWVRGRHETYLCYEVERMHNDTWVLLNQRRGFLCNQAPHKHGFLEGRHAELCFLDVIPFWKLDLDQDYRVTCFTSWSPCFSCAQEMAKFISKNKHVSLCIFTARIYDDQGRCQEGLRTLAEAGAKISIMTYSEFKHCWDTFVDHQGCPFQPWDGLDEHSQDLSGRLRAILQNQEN
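Read-out is eYFP fluorescence (Ex 488/Em 500-530) from Vif-expressing HeLa A3G-eYFP cells; more signal means A3G escaped Vif-mediated degradation. Cells plated overnight, compound pinned in, incubated overnight at 37 deg C.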
IL1B secr inh: qHTS for Inhibitors of Inflammasome Signaling: IL-1-beta AlphaLISA Primary Screen. THP-1 LPS/ATP IL-1B secretion, AlphaLISA, 16 h; active compounds read low. activity change, % at 57.5 µM. 360,000 compounds, 4.7% hits; in the data active = activity change below about -50%; inconclusive = mostly about -30% to -49%; note: % is set by controls: 0 for no effect and ±100 for the full control effect
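THP-1 cells pretreated 1 hr with compounds (up to 57.5 uM final), then stimulated with LPS (250 ng/mL final) plus ATP (1.25 mM final); secreted IL-1B measured by AlphaLISA after 16 hr, decreased signal indicating inhibition.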
Vif-A3F inh: qHTS for Inhibitors of Vif-A3F Interactions: qHTS; 390,000 compounds, 0.2% hits; Potency, µM (series often up to 46.1 µM), for inactives: at the top dose activity, negative = active; HeLa A3F-eYFP + Vif (tagged APOBEC3F with the HIV-1 protein that degrades it), YFP fluorescence increase; note: potency is the fitted concentration of half-maximal effect; % of control where 0% means no effect; nearly all actives have a fitted effect of over 65% in size
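HeLa cells stably expressing Vif plus C-terminally eYFP-tagged A3F were seeded, incubated overnight at 37 deg C, dosed with compound, incubated overnight again at 37 deg C. Yellow fluorescence (Ex 488/Em 500-530) reported blocked Vif-mediated A3F-eYFP degradation.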
Giardia kill: Small Molecules that selectively kill Giardia lamblia: qHTS | 340,000 compounds, 0.15% hits | Giardia lamblia trophozoite viability | activity change, % at 7.66 µM, hits read low; in the data active = activity change below about -80%; inconclusive = between about -30% and that limit;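 note: parasites exposed to compound for two days anaerobically before the ATP read; % is set by controls: 0 for no effect and ±100 for the full control effect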
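Luminescence from cellular ATP indicates surviving trophozoites (100 cells/well) following 48 hrs anaerobic compound treatment at 37 deg C; signal develops 15-30 min at room temperature.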
MCF10A rereplic: A quantitative high throughput screen for small molecules that induce DNA re-replication in MCF 10a normal breast cells; MCF 10A DNA re-replication, Hoechst nuclear intensity, 48 h; 350,000 compounds, 2.9% hits; Potency, µM (doses to about 46.1 µM), inactives show at the top dose activity, positive = re-replication, actives largely listed as activators; note: potency is the fitted concentration of half-maximal effect; % of control where 0% means no effect; nearly all actives have a fitted effect of over 50% in size
* hit, by the source's call; u = inconclusive; x = no result given; [ ] = another dose, or the depositor's remark. Unless noted, calls come from the whole dose curve; as a rule, active = well fitted curve in the direction sought with a large enough effect; inconclusive = small, poorly fitted or top-dose-only effect, or another doubt; inactive = no such curve, though single readings can be large; an effect the other way counts as inactive or inconclusive.

SMILES	SW480 rereplic	Vif-A3G inh	IL1B secr inh	Vif-A3F inh	Giardia kill	MCF10A rereplic
Cc1cc2c(C)cc(=O)[nH]c2cc1NC(=O)CCl	20.6µM*	u	-96.2*	5.1%	3.3	11.6µM*
OCCCNc1nc(-c2ccc(Cl)cc2)nc2ccccc12	u	0.4%	-8.5	-0.2%	-13.4	7.8%
O=C(NCCc1nc2ccccc2n1CCCOc1ccccc1Cl)C1CCCCC1	x	-8.7%	x	x	-11.7	x
Cc1ccc(Cl)cc1-n1c(CCC(=O)O)ccc1-c1cccs1	x	-19.7%	x	-10.3%	x	x
Cc1ccc(NC(C(=O)c2ccccc2)c2ccccc2)cc1 (configuration not stated)	-8.7%	-7.0%	-73.4*	-4.3%	-5.0	u
CC(O)(c1ccccc1)[N+]1(CC(=O)c2ccccc2)C=CC=C1 (configuration not stated)	x	0.5%	x	x	x	x
COc1ccc(CCNC(=O)c2ccc3c(c2)c(C)c(C)n3Cc2ccc(F)cc2)c(OC)c1OC	x	1.9%	x	-2.2%	x	x
COc1ccc(NC(=S)NC(NC(=O)c2ccccc2Cl)C(Cl)(Cl)Cl)c([N+](=O)[O-])c1 (configuration not stated)	2.4%	2.5%	-86.8*	1.2%	-3.1	17.6%
COc1c(Cl)cc(Cl)cc1/C=C/C(=O)c1ccc(NC(=O)c2cccs2)cc1	6.51µM*	u	-103.9*	0.0%	2.7	3.66µM*
COc1ccccc1N1CCN(C(=O)c2cnn(C(C)(C)C)c2C2CCN(C(=O)OC(C)(C)C)CC2)CC1	x	-1.6%	x	-1.2%	x	x
COC(=O)[C@@]1(Cc2ccc(F)cc2)[C@H]2c3cc(C(=O)N4CCCC4)n(Cc4ccc(S(C)(=O)=O)cc4)c3C[C@H]2CN1C(=O)c1ccccc1	x	x	-21.5	x	x	x
CCCCn1c(=O)[nH]c(=O)c2c1nc(-c1ccc(-c3ccc(F)cc3)o1)n2C	u	-0.6%	32.5	-1.1%	-10.3	10.3µM*
CN1CCN(CCCNC(=O)c2ccc(/C=C3/Sc4ccccc4N(Cc4cccc(Cl)c4)C3=O)cc2)CC1	u	u	-4.4	-0.9%	-12.9	u
CCCCCCCCCn1ccc(=N)cc1	2.1%	-0.9%	-93.9*	-24.2%	0.3	23.9%
CC(=O)N1N=C(c2ccc(C)cc2)OC1c1ccc(Br)cc1 (configuration not stated)	-2.2%	0.8%	-68.9*	-0.1%	-11.1	u
Cc1[nH]c2ccccc2c1C(=O)C(=O)N1CCN(c2ccccc2Cl)CC1	-11.6%	8.1%	-75.9*	1.4%	-9.8	u
CC1CCN(C(=O)Cn2ncc3c4ccccc4n(Cc4ccc(Cl)cc4)c3c2=O)CC1	x	1.6%	x	0.1%	x	x
COc1ccccc1OCCN1CSC(=S)N(C)C1	2.59µM*	u	-107.3*	-15.1%	9.2	7.31µM*
CCc1ccc(OCCCCn2c(CCNC(=O)C3CCCCC3)nc3ccccc32)cc1	x	-2.7%	x	x	-2.2	x
OCC1OC(n2cnc3c(NCc4ccco4)ncnc32)C(O)C1O (configuration not stated)	8.2µM*	u	u	0.3%	14.4	1.03µM*
CCCCn1c(=NC(C)=O)c(C#N)cc2c(=O)n3cccc(C)c3nc21	20.6µM*	-5.1%	60.3	1.9%	-2.9	11.6µM*
CN1C(=O)CSC1=NC12CC3CC(CC(C3)C1)C2	-8.4%	-9.4%	47.4	1.3%	-8.7	8.1%
Clc1cccc(Cl)c1Cn1cnc2c(N3CCCCCC3)ncnc21	u	1.5%	-73.8*	-2.3%	18.4	-3.9%
